The test addresses furin, P09958. Description: furin cleavage Z-score vs untreated control; higher = more cleavage, active = 3.5 or more, inactive = 1 or less, 8 variable residues between constant flanks. Put shortly: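 The cleavage Z-score was derived for purified furin acting on 8-mer peptides held on magnetic beads and fused to a cDNA oligonucleotide. Digests lasted 7.5, 15 or 30 min at 1:10 enzyme:substrate in 50 mM HEPES pH 7.5 with CaCl2 and NaCl. Sequencing counts of released DNA, log-transformed against furin-free reactions, were lowess-adjusted and scaled by median absolute deviation.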

The other results are listed elsewhere or left out. The true hit rate is not given.

Chain of furin, P09958 (P09958 whole entry, the tested form may be a part): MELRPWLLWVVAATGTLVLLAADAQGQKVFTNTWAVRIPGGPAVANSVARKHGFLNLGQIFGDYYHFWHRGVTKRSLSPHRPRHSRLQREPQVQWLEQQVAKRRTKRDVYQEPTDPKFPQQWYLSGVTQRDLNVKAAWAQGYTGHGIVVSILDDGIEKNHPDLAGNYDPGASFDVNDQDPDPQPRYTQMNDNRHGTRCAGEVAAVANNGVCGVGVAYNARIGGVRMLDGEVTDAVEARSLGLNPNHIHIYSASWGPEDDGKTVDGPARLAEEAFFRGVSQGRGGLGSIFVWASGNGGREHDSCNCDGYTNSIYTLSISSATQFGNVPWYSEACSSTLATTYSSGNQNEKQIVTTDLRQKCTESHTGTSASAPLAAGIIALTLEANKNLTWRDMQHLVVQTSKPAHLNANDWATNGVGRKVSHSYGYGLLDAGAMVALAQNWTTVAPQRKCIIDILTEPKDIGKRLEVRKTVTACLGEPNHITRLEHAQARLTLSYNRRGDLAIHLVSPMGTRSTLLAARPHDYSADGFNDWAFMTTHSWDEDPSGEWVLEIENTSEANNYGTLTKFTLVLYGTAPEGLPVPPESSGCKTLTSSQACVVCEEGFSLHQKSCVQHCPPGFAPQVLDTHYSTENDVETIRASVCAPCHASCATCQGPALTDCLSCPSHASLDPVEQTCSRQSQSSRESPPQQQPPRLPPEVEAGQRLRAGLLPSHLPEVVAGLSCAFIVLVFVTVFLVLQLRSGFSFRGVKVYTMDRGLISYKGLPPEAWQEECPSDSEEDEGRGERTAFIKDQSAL

For the sequence CALPNREDRAAGNASASA [FS-54], the “furin cleavage Z-score” value runs as follows: (7.5 min) 0.255 (inactive); (15 min) -1.19 (inactive); (30 min) -1.7 (inactive).
In the same order, the values of CASDIRTEEAAGNASASA [HC1486] are 0.515 (inactive), -1.04 (inactive) and -1.3 (inactive).
Take CALPARDKRAAGNASASA [FS-1026]: the “furin cleavage Z-score” value was 9.51 (active) (7.5 min), 8.58 (active) (15 min) and 8.12 (active) (30 min).
In the same order, the values of CASPIRTPRAAGNASASA [FS-1083] are 4.85 (active), 4.51 (active) and 4.42 (active).
For CALRMFERRSAGNASASA [FS-1367], in that order: 0.304 (inactive), -0.351 (inactive) and 0.543 (inactive).
On to CASRDRFRRSAGNASASA [FS-1282], for which the “furin cleavage Z-score” value runs as follows: (7.5 min) 13 (active); (15 min) 12.2 (active); (30 min) 9.49 (active).
For CASRSLSRRSAGNASASA [FS-1088], in that order: 8.82 (active), 10.1 (active) and 7.4 (active).
For CAIPSGFRRSAGNASASA [FS-339], in that order: -0.371 (inactive), -1.96 (inactive) and -0.569 (inactive).
As to CADMMEECSQAGNASASA [HC1806], the “furin cleavage Z-score” value is -0.946 (inactive) (7.5 min), -0.28 (inactive) (15 min) and -0.569 (inactive) (30 min).
In the same order, the values of CAAKVLVVLLAGNASASA [HC345] are -0.548 (inactive), -0.603 (inactive) and 0.816 (inactive).
In the same order, the values of CAAKSRQRRQAGNASASA [FS-1583] are 9.65 (active), 11 (active) and 7.11 (active).
For CANEKRQRRQAGNASASA [FS-552], in that order: 8.64 (active), 9.03 (active) and 8.4 (active).
CAAKSRQMRSAGNASASA [FS-321]: the “furin cleavage Z-score” value is 12.3 (active) (7.5 min), 12.5 (active) (15 min) and 8.77 (active) (30 min).
In the same order, the values of CATHMRQMRSAGNASASA [FS-304] are 5.44 (active), 7.85 (active) and 7.29 (active).
For CAQALPVWARAGNASASA [HC1302], in that order: -0.162 (inactive), 0.223 (inactive) and -0.716 (inactive).
In the same order, the values of CAATRDGKLPAGNASASA [HC284] are 0.288 (inactive), -1.04 (inactive) and 0.353 (inactive).
With CATMRIVGPRAGNASASA [HC1182], the “furin cleavage Z-score” value (7.5 min) was 0.31 (inactive), the “furin cleavage Z-score” value (15 min) was determined as 1.38 and the “furin cleavage Z-score” value (30 min) was 0.463 (inactive).
For CATTRCSGSWAGNASASA [HC1873], the “furin cleavage Z-score” value was -2.28 (inactive) (7.5 min), -0.493 (inactive) (15 min) and -0.341 (inactive) (30 min).
For CAGCIITSLTAGNASASA [HC681], in that order: -0.591 (inactive), -0.913 (inactive) and -0.483 (inactive).
For CAHEMEECSQAGNASASA [HC1795], in that order: 0.638 (inactive), -0.825 (inactive) and 0.0903 (inactive).
In the same order, the values of CAEPPRPRRGAGNASASA [FS-992] are -0.496 (inactive), -0.299 (inactive) and 0.0496 (inactive).
For the sequence CAKNSRKLRGAGNASASA [FS-258], the “furin cleavage Z-score” value is 0.0851 (inactive) (7.5 min), 1.03 (15 min) and 2.96 (30 min).
In the same order, the values of CAPIIRKSRGAGNASASA [FS-1472] are 10 (active), 10.9 (active) and 7.97 (active).
For CAPGRRPRRGAGNASASA [FS-68], in that order: 10.4 (active), 9.49 (active) and 8.86 (active).
As for CAGALRPRRGAGNASASA [FS-421], the “furin cleavage Z-score” value is, setting by setting: (7.5 min) 1.31; (15 min) 0.929 (inactive); (30 min) 0.673 (inactive).
For CALIAFASRGAGNASASA [HC1120], in that order: 0.403 (inactive), -0.694 (inactive) and 0.0807 (inactive).
For CAASSRPRRGAGNASASA [FS-10], in that order: 5.57 (active), 4.59 (active) and 4.78 (active).
In the same order, the values of CAHLHQNIVDAGNASASA [HC506] are -0.675 (inactive), -0.105 (inactive) and -1.09 (inactive).
As to CASPTTALVMAGNASASA [HC324], the “furin cleavage Z-score” value is, setting by setting: (7.5 min) 0.089 (inactive); (15 min) -0.626 (inactive); (30 min) -1.02 (inactive).
With CARQRRARFVAGNASASA [FS-1770], the “furin cleavage Z-score” value is, setting by setting: (7.5 min) 6.58 (active); (15 min) 8.49 (active); (30 min) 7.14 (active).
In the same order, the values of CARERRYSTVAGNASASA [FS-2551] are -0.101 (inactive), 1.01 and 0.281 (inactive).
As for CARQRRLVLVAGNASASA [FS-2764], the “furin cleavage Z-score” value is -0.772 (inactive) (7.5 min), -0.609 (inactive) (15 min) and 1.17 (30 min).
In the case of CARQRRAFQVAGNASASA [FS-2508], the “furin cleavage Z-score” value is, setting by setting: (7.5 min) 1.92; (15 min) 4.22 (active); (30 min) 6.29 (active).
In the same order, the values of CARQRRAITVAGNASASA [FS-2509] are 4.39 (active), 7.17 (active) and 7.22 (active).
For CARNRRIITVAGNASASA [FS-3198], in that order: 0.0348 (inactive), -1.25 (inactive) and 0.314 (inactive).
In the case of CARQPRVDFVAGNASASA [FS-2064], the “furin cleavage Z-score” value was -1.17 (inactive) (7.5 min), -0.264 (inactive) (15 min) and -0.469 (inactive) (30 min).
In the same order, the values of CAVVCMSMSYAGNASASA [HC88] are -1.17 (inactive), -0.925 (inactive) and 0.213 (inactive).
In the same order, the values of CAPPSWDQMWAGNASASA [HC961] are 1.06, -0.132 (inactive) and 1.
In the same order, the values of CAVKNGTMRIAGNASASA [HC1180] are 2.3, 1.25 and 0.508 (inactive).
As to CADLYLVTRHAGNASASA [HC725], the “furin cleavage Z-score” value is -0.523 (inactive) (7.5 min), -1.17 (inactive) (15 min) and -0.885 (inactive) (30 min).
In the case of CARFRRKRRHAGNASASA [FS-854], the “furin cleavage Z-score” value runs as follows: (7.5 min) 9.74 (active); (15 min) 9.95 (active); (30 min) 7.32 (active).
In the same order, the values of CAAEARKNRPAGNASASA [FS-1508] are -0.91 (inactive), 0.425 (inactive) and -1.59 (inactive).
In the case of CADTERKRRHAGNASASA [FS-411], the “furin cleavage Z-score” value reads like this: (7.5 min) 8.87 (active); (15 min) 11 (active); (30 min) 9.59 (active).
Regarding CAHELRHRRHAGNASASA [FS-170], the “furin cleavage Z-score” value (7.5 min) is 11 (active), the “furin cleavage Z-score” value (15 min) is 10.9 (active) and the “furin cleavage Z-score” value (30 min) is 11 (active).

The record behind these values is the supplement of paper PMC3545927.
